Source: PubChem (National Center for Advancing Translational Sciences (NCATS))
Vaccinia Venus: qHTS for Stage-Specific Inhibitors of Vaccinia Orthopoxvirus: Venus Reporter Primary qHTS; AID 720580, 2013; actives 0.46% (n = 330,000); Vaccinia virus Venus reporter expression, fluorescence; Potency, µM (top dose mostly 36.5 µM), inactives show at the top dose activity change, negative = inhibition, hits mostly inhibitors; calls by dose curve; tested in A549 cells; further: potency means the concentration at half of the fitted maximal effect; nearly all actives have a fitted effect of over 30% in size
HCMV antiviral: qHTS Assay for inhibitors of the human cytomegalovirus (HCMV). HFF cells, HCMV-luciferase reporter, 72 h; active compounds read low. activity change, negative = inhibition, % at 57.5 µM. actives 4.5% (n = 410,000). AID 1259415, 2018; in the data active means activity change below about -60%; inconclusive means no clear call, values can overlap the other calls; inactive means above about -39%
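Cell-based, HFFs, 1000 cells/well, 16 h 37C; cpds in DMSO + HCMV-luc, MOI 1 PFU/cell; 72 h 37C; OneGlo luminescence after 5 min RT; norm. to buffer vs Salinomycin 10uM.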
FMDV antiviral: High Throughput Screening for Foot and Mouth Disease Virus Antivirals; FMDV antiviral cell-based qHTS; Potency, µM (titrated, usually from 57.9 µM), inactives show at the highest dose activity change, negative = inhibition, hits mostly inhibitors; actives 1.2% (n = 410,000); AID 1159524, 2015; calls by dose curve; tested in HEK293T cells; further: read-out not given here; potency means the concentration at half of the fitted maximal effect; nearly all actives have a fitted effect of over 45% in size
VACV mCherry inh: qHTS for Stage-Specific Inhibitors of Vaccinia Orthopoxvirus: mCherry Reporter Primary qHTS. Vaccinia virus mCherry reporter infection, fluorescence. Potency, µM (highest dose often 36.5 µM), for the others: top-dose activity change, negative = inhibition, actives largely listed as inhibitors. actives 0.63% (n = 310,000); calls by dose curve; tested in A549 cells; further: potency means the concentration at half of the fitted maximal effect; nearly all actives have a fitted effect of over 35% in size
HCV inh: qHTS Assay for Inhibitors of Hepatitis C Virus (HCV). AID 651820, 2012. actives 3.4% (n = 340,000). Huh7.5.1 HCVcc-Cre infection, luciferase reporter, 44 h. Potency, µM (top dose mostly 41.8 µM), for the others: top-dose activity change, negative = inhibition, most hits filed as inhibitors; active means well fitted inhibition curve with a large enough effect; inconclusive means small, poorly fitted or top-dose-only effect, or another doubt; inactive means no such curve, though single readings can be large or run the other way; further: potency means the concentration at half of the fitted maximal effect
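Luciferase read-out (15 sec integration) after a 15 min room-temperature substrate step quantifies HCVcc-Cre infection. Cells, 1,000 per well, had compound added 4 h post-plating, then virus at ~0.5 moi, and were cultured 44 h.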
Starred values were filed as active, the others as inactive. An excerpt weighted towards active compounds, which were near 7.3% of everything screened. On the % scale 0 is the no-effect control and ±100 the full control effect.

What do the screens show for `O=C(NCCSc1ccc(Br)cc1)c1ccc2nc[nH]c2c1`?
Vaccinia Venus: -26.6%; HCMV antiviral: 25.3; FMDV antiviral: 33.3%; VACV mCherry inh: -19.1%; HCV inh: -5.8%

What do the screens show for `Cc1ccc(Cn2c(O)c(N=NC(=S)Nc3ccccc3F)c3cc(S(=O)(=O)N4CCOCC4)ccc32)cc1`?
HCMV antiviral: 0.0; FMDV antiviral: -10.8%; HCV inh: inconclusive

How did Cc1nn(Cc2ccccc2)c2sc(C(=O)N3CCN(Cc4ccc5c(c4)OCO5)CC3)cc12 do in these assays?
Vaccinia Venus: inconclusive; HCMV antiviral: -12.4; FMDV antiviral: 31.6µM*; HCV inh: inconclusive

How did COc1ccc(Cn2c(=O)[nH]c3cc(C(=O)NCCC(C)C)ccc3c2=O)cc1 do in these assays?
Vaccinia Venus: -10.6%; HCMV antiviral: -8.5; FMDV antiviral: 9.7%; VACV mCherry inh: -16.4%

How did Cc1ccc(CNc2ncnc(N)c2[N+](=O)[O-])cc1 do in these assays?
Vaccinia Venus: -10.8%; HCMV antiviral: -61.4*; FMDV antiviral: 2.4%; VACV mCherry inh: -24.2%; HCV inh: 0.8%

Results for Cc1cc(OCC(=O)NCC2(N3CCN(C)CC3)CCCCC2)cc(C)c1Cl ?
Vaccinia Venus: -24.6%; HCMV antiviral: -81.6*; FMDV antiviral: -4.2%; VACV mCherry inh: -7.6%

Results for Cn1cnnc1SCC(=O)c1c(N)n(Cc2ccccc2)c(=O)n(C)c1=O ?
Vaccinia Venus: -3.7%; HCMV antiviral: -64.3*; FMDV antiviral: 3.7%; VACV mCherry inh: -7.1%; HCV inh: 7.9%

What do the screens show for `O=C(Cc1c[nH]c2ccccc12)Nc1nnc(C2CC2)s1`?
Vaccinia Venus: 20.0%; HCMV antiviral: -79.7*; FMDV antiviral: -1.0%; VACV mCherry inh: inconclusive; HCV inh: -0.6%

How did CCn1c(C)cc(C(=O)CN2C(=O)c3ccccc3S2(=O)=O)c1C do in these assays?
Vaccinia Venus: -6.4%; HCMV antiviral: inconclusive; FMDV antiviral: inconclusive; VACV mCherry inh: -14.4%; HCV inh: -17.9%

Results for Cc1cc(C)c(NC(=O)CN2CCN(c3ccccn3)CC2)c(C)c1 ?
Vaccinia Venus: -16.3%; HCMV antiviral: 34.0; FMDV antiviral: 9.0%; VACV mCherry inh: -7.2%; HCV inh: 6.3%

What do the screens show for `CN(C)c1ccc(/C=C2\C(=O)/C(=C/c3ccc(N(C)C)cc3)c3ccccc32)cc1`?
Vaccinia Venus: 17.7%; VACV mCherry inh: -7.9%

Results for Cc1cccc(C(=O)OCc2cc(=O)n3nc(C4CC4)sc3n2)c1 ?
Vaccinia Venus: -6.4%; HCMV antiviral: -0.2; FMDV antiviral: -5.8%; VACV mCherry inh: -7.9%

What do the screens show for `O=C(N/N=C/c1cc([N+](=O)[O-])ccc1O)C1CCCCC1`?
Vaccinia Venus: -23.8%; HCMV antiviral: -66.3*; FMDV antiviral: 1.1%; VACV mCherry inh: -14.8%; HCV inh: 12.0%

What do the screens show for `C/C(=N\NC(=O)c1nnn(-c2nonc2N)c1CSc1ccc(C)cc1)c1cccnc1`?
Vaccinia Venus: -26.2%; HCMV antiviral: -3.4; FMDV antiviral: -18.5%; VACV mCherry inh: -3.8%

Results for COc1ccc(CNCCC(c2ccc(C)cc2)c2ccco2)cc1 (configuration not stated) ?
Vaccinia Venus: -19.9%; HCMV antiviral: -77.9*; FMDV antiviral: -7.1%; VACV mCherry inh: -20.0%

Results for C=C(C(=O)c1ccccc1)C(C)C(=C)C(=O)c1ccccc1 ?
Vaccinia Venus: inconclusive; HCMV antiviral: -99.9*; FMDV antiviral: inconclusive; VACV mCherry inh: inconclusive; HCV inh: 14.1µM*

What do the screens show for `Cc1cccc(NC(=O)c2ccc(F)c(S(=O)(=O)N3CCC4(CC3)OCCO4)c2)c1`?
Vaccinia Venus: -19.0%; HCMV antiviral: -6.6; FMDV antiviral: 9.3%; VACV mCherry inh: -19.2%; HCV inh: inconclusive

Results for COc1ccc(-c2cn[nH]c2-c2ccc(OCc3ccccc3F)cc2O)cc1OC ?
Vaccinia Venus: inconclusive; HCMV antiviral: -61.0*; FMDV antiviral: inconclusive; VACV mCherry inh: inconclusive; HCV inh: 11.2µM*

How did CCOc1ccc(C2c3c(oc4ccc(C)cc4c3=O)C(=O)N2c2nc(C)c(C)s2)cc1OC (configuration not stated) do in these assays?
Vaccinia Venus: -8.8%; HCMV antiviral: 8.6; FMDV antiviral: -15.7%; VACV mCherry inh: -12.4%

How did O=C(CN1C(=O)/C(=C/c2ccccc2)SC1=S)N1CCN(CCc2ccccn2)CC1 do in these assays?
Vaccinia Venus: -14.8%; HCMV antiviral: -90.2*; FMDV antiviral: -28.2%; VACV mCherry inh: -11.6%; HCV inh: inconclusive
